# Experimental data from PubChem BioAssay (EPA / NIEHS).
# Results filed as inconclusive are left out. Calls of active or inactive are those of the source. Rule for the calls, unless noted: active = hit-call score of the fitted dose curve at least 0.9, where 1 is the maximum; inconclusive = response in the unintended direction; inactive = score below 0.9.
# Assays:
# [1] = system: IYD (gene 389434); experiment: CCTE_GLTED_hIYD: CCTE's human Iodotyrosine Deiodinase (xIYD) Inhibition Assay, Great Lakes Toxicology and Ecology Division (GLTED) Lab (AID 2284317)
# Description: CCTE_GLTED_hIYD is a cell-free, single-readout assay that uses human iodotyrosine deiodinase (hIYD) enzyme produced with baculovirus-insect cell system. The assay is based on iodide release measured by the Sandell-Kolthoff method and is run in 96-well plate format with assay plates run in triplicate (n=3) with measurements taken at 3 hours after chemical dosing. Platewise-normalization was used based on positive control (3-Nitro-L-tyrosine, MNT) and negative/solvent controls (DMSO, NaOH).CCTE_GLTED_hIYD is the assay component measured from the CCTE_GLTED_hIYD assay. It measures substrate involved in regulation of catalytic activity using spectrophotometry. The assay measures the deiodination activity of human IYD on the substrate monoiodotyrosine (MIT). After 3h incubation of substrate, enzyme, and test chemical, the components are applied to a 96-well Dowex column. Free iodide is not retained by the column and is separated from interfering assay components. The free iodide is measured by the Sandell-Kolthoff reaction in which the rate of reduction of cerium (Ce+4 to Ce+3) by arsenic (As+3 to As+5) is increased by the presence of iodide. This is observed as the loss of yellow color in the reaction and the quantified by the change in absorbance at 420 nm. The change in reaction rate is proportional to the amount of iodide present.Data from the assay component CCTE_GLTED_hIYD was analyzed at the assay endpoint CCTE_GLTED_hIYD in the positive analysis fitting direction relative to DMSO as the negative control and baseline of activity. Using a type of enzyme reporter, loss-of-signal activity can be used to understand iodotyrosine deiodinase activity. To generalize the intended target to other relatable targets, this assay endpoint is annotated to the 'dehalogenase' intended target family, where the subfamily is 'iodotyrosine deiodinase'.
# Human thyroxine binding globulin (TBG) assay, developed at Great Lakes Toxicology and Ecology Division (GLTED) within the EPA's Center for Computational Toxicology and Exposure (CCTE), is designed to test the chemicals' ability to displace T4 from the TBG protein. The method used was largely based on Montano et al. (2012). This work describes the utilization of ANSA fluorescence when bound to the protein to approximate binding affinity of chemicals through a reduction of fluorescence when ANSA is displaced. This assay was conducted in 96-well plates with an incubation at 4C for 2 hours in a final volume of 200 uL. Final assay conditions included 0.0625 uM TBG, 0.6 uM ANSA, and 0.5% DMSO in 0.1 M phosphate buffer, pH=7.5.
# [2] = CCTE_Deisenroth_5AR_NBTE_donor: CCTE's 5alpha-reductase NanoBRET Target Engagement Assay […], Deisenroth Lab (AID 2284319; active = hit-call score of the fitted dose curve at least 0.9, where 1 is the maximum; inactive = score below 0.9); conditions: actives raise or lower the signal
# Procedure, shortened: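 Donor NanoLuc luminescence at 460-20 nm is the read-out, serving artifact detection. Transiently expressed SRD5A2-NanoLuc in HEK293T; 5 h total chemical exposure, testosterone tracer added for the final 2 h; fitting bidirectional relative to DMSO baseline.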
# [3] = system: TTR (gene 7276); experiment: CCTE_GLTED_hTTR_0.5uM: CCTE's human Transthyretin (hTTR) Inhibition Assay, with 0.5uM TTR, Great Lakes Toxicology and Ecology Division (GLTED) Lab (AID 2284320; active = hit-call score of the fitted dose curve at least 0.9, where 1 is the maximum; inactive = score below 0.9)
# Procedure, shortened: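 Probe (ANSA) displacement from 0.5 uM human transthyretin was followed by fluorescence (ex 380, em 475) after a 2 h incubation with chemical. Activity was scored as signal loss and fitted positively relative to DMSO.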
# [4] = CCTE_Mundy_HCI_iCellGluta_NOG_NeuriteLength: CCTE's Neurite Outgrowth Assay in iCellGluta cells for Neurite Length, Mundy Lab (AID 2284318)
# Procedure, shortened: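 Automated high-content imaging of betaIII-tubulin (Alexa Fluor-488) and Hoechst-stained cells gave neurite length, normalized to the DMSO baseline.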
# [5] = IUF_NPC5_oligodendrocyte_differentiation_120hr: Leibniz Research Institute for Environmental Medicine (IUF) 120-hour Oligodendrocyte Differentiation Assay (NPC5) (AID 2284304);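 note: share of O4-positive cells among Hoechst nuclei found by CNN image analysis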
# Description: (§1) IUF_NPC2-5 is a cell-based, multiplexed assay that uses hNPC, a human primary neural progenitor cells, with measurements taken at 72 or 120 hours after chemical dosing in a 96-well plate. Human neural progenitor cells (hNPC) are generated from human fetal brain cortex at gestational week (GW) 16-19. In the neural progenitor cell migration and differentiation assay (NPC2-5), hNPCs grown as spheres are plated on an extracellular matrix and migrate and differentiate out of the sphere core. The processes radial glia migration, neuronal and oligodendrocyte migration as well as neuronal differentiation, neuronal morphology and oligodendrocyte differentiation are studied using automated phase contrast imaging and automated fluorescence imaging in combination with high content image analysis. In parallel, the cell viability is assessed using an alamar blue viability assay and the cytotoxicity using a lactate dehydrogenase dependent membrane integrity assay.IUF_NPC5_oligodendrocyte_differentiation_120hr is one of 12 assay components measured from the IUF_NPC2-5 assay. Oligodendrocyte differentiation at 120 hr is determined as the number of all O4-positive cells in percent of the number of Hoechst-positive nuclei in the total neurosphere migration area (see IUF_NPC2a_ glia_migration_120hr) after 120 hr of migration/differentiation. […]
# [6] = IUF_NPC4_neurite_area_120hr: Leibniz Research Institute for Environmental Medicine (IUF) 120-hour Neuronal Morphology Assay for Neurite Area (NPC4) (AID 2284305)
# Procedure, shortened: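 Neurite area (pixels, nuclei excluded) of TUBB3-positive neurons from hNPC spheres differentiating 5 days under continuous exposure at 37 C, 5% CO2. High-content imaging; loss of signal versus DMSO control across 7 concentrations.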
# [7] = IUF_NPC2-5_cytotoxicity_72hr: Cytotoxicity Assessment at 72 hours in the Leibniz Research Institute for Environmental Medicine (IUF) Neural Progenitor Cell Migration and Differentiation Assay for Cytotoxicity (NPC2-5) (AID 2284306);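 note: LDH release into supernatant measured by resorufin fluorescence marking membrane damage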
# Procedure, shortened: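 Membrane-integrity cytotoxicity at 72 h, read as LDH-driven resorufin fluorescence in supernatant. hNPC spheres from fetal cortex differentiate on coated plates in N2 medium, 37C, 5% CO2; seven serial compound concentrations plus solvent control (DMSO ≤0.1%).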
# [8] = IUF_NPC2-5_cytotoxicity_120hr: Cytotoxicity Assessment at 120 hours in the Leibniz Research Institute for Environmental Medicine (IUF) Neural Progenitor Cell Migration and Differentiation Assay (NPC2-5) (AID 2284307)
# Description: as §1, with “assay.IUF_NPC2-5_cytotoxicity_120hr” for “assay.IUF_NPC5_oligodendrocyte_differentiation_120hr”, “It is designed to measure cytotoxicity” for “Oligodendrocyte differentiation”, “120hr due to loss of membrane integrity. LDH measurements are performed from medium supernatants of each well and are based on the reduction of resazurin to resorufin measured” for “120 hr is determined”, “fluorescence signal (relative fluorescence unit)” for “the number of all O4-positive cells”, “a multiplate reader.” for “percent of the number of Hoechst-positive nuclei in the total neurosphere migration area (see IUF_NPC2a_ glia_migration_120hr) after 120 hr of migration/differentiation.”
# [9] = IUF_NPC2-5_cell_number_120hr: Cell Number Assessment at 120 hours in the Leibniz Research Institute for Environmental Medicine (IUF) Neural Progenitor Cell Migration and Differentiation Assay (NPC2-5) (AID 2284308; active = hit-call score of the fitted dose curve at least 0.9, where 1 is the maximum; inactive = score below 0.9;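 note: count of Hoechst-stained nuclei in migration zone around plated human neural progenitor spheres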)
# Procedure, shortened: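 Cell number is taken as all Hoechst-positive nuclei detected in the area into which cells migrate out of the sphere, scored at 120 h and referenced to DMSO solvent control, which was kept at no more than 0.1%.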
# [10] = IUF_NPC2-5_viability_120hr: Viability Assessment at 120 hours in the Leibniz Research Institute for Environmental Medicine (IUF) Neural Progenitor Cell Migration and Differentiation Assay (NPC2-5) (AID 2284312; active = hit-call score of the fitted dose curve at least 0.9, where 1 is the maximum; inactive = score below 0.9)
# Procedure, shortened: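 Alamar blue resorufin fluorescence read after 5 days of differentiation, with compound present from day 0 and replenished at day 3. Primary hNPC spheres on laminin-coated plates, 37C; seven concentrations plus solvent control, fitted against DMSO.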
compound,measurement,setting,value
CC(Cc1ccc(O)c(O)c1)C(C)Cc1ccc(O)c(O)c1 (stereo not drawn),outcome,[1],inactive
same,AC50,[2],64.7 µM (active)
FC(F)(F)C(F)(F)C(F)(F)C(F)(F)C(F)(F)CCI,AC50,[3],18.6 µM (active)
O=P(O)(O)OCCC(F)(F)C(F)(F)C(F)(F)C(F)(F)C(F)(F)C(F)(F)F,outcome,[4],inactive
FC(F)(F)C(F)(F)C(F)(F)C(F)(F)CCI,outcome,[4],inactive
same,AC50,[3],75 µM (active)
O=C(CC(=O)C(F)(F)C(F)(F)F)C(F)(F)F,outcome,[4],inactive
same,AC50,[3],3 µM (active)
OCC(F)(F)C(F)(F)C(F)(F)C(F)(F)C(F)(F)C(F)F,AC50,[3],33.2 µM (active)
N=C(N)C(F)(F)C(F)(F)C(F)(F)C(F)(F)C(F)(F)C(F)(F)C(F)(F)F,outcome,[4],inactive
same,AC50,[3],4.85 µM (active)
O=C(O)C(F)(F)C(F)(F)C(F)(F)C(F)(F)C(F)(F)C(F)(F)C(F)(F)C(F)(F)C(F)(F)C(F)F,AC50,[1],73.5 µM (active)
same,AC50,[3],1.03 µM (active)
FC(F)(F)C(F)(F)C(F)(F)CI,outcome,[4],inactive
O=C(O)C(F)(F)C(F)(F)C(F)(F)C(F)(F)C(F)(F)C(F)(F)C(F)(F)C(F)(F)C(F)(F)C(F)(F)C(F)(F)C(F)(F)C(F)(F)F,AC50,[3],10.3 µM (active)
OCCCC(F)(F)C(F)(F)C(F)(F)C(F)(F)C(F)(F)C(F)(F)C(F)(F)F,outcome,[4],inactive
O=C(O)C(F)(F)C(F)(F)C(F)F,AC50,[3],14.9 µM (active)
C=C(C)C(=O)OCC(F)(F)C(F)(F)C(F)(F)F,outcome,[4],inactive
OCC(F)(F)C(F)(F)C(F)(F)F,outcome,[4],inactive
CCCCC(CC)COP(=O)(O)OCC(CC)CCCC (stereo not drawn),AC50,[1],100 µM (active)
FC(F)(I)C(F)(F)C(F)(F)C(F)(F)I,AC50,[3],3.74 µM (active)
O=C(Cl)C(F)(F)C(F)(F)C(F)(F)C(F)(F)C(F)(F)C(F)(F)C(F)(F)C(F)(F)F,AC50,[1],139 µM (active)
same,AC50,[3],0.491 µM (active)
O=C(O)C(F)(F)C(F)(F)C(F)(F)F,outcome,[4],inactive
same,AC50,[3],31.9 µM (active)
O=C(OCCOCCOCCOC(=O)c1ccccc1)c1ccccc1,outcome,[2],inactive
C=CC(=O)OCC(F)(F)C(F)(F)C(F)(F)C(F)(F)COC(=O)C=C,outcome,[4],inactive
same,AC50,[3],0.886 µM (active)
CCN(Cc1cccc(S(=O)(=O)O)c1)c1ccc(C(=C2C=CC(=[N+](CC)Cc3cccc(S(=O)(=O)O)c3)C=C2)c2ccc(O)cc2S(=O)(=O)[O-])cc1,AC50,[1],66.1 µM (active)
same,outcome,[2],inactive
CC(CCl)OP(=O)(OC(C)CCl)OC(C)CCl (stereo not drawn),AC50,[5],5.43 µM (active)
same,outcome,[6],inactive
same,outcome,[7],inactive
same,outcome,[8],inactive
same,outcome,[9],inactive
same,outcome,[10],inactive
same,outcome,[4],inactive
O=C(O)C(F)(F)C(F)(F)C(F)(F)C(F)(F)F,AC50,[3],10.2 µM (active)
OCC(F)(F)C(F)(F)C(F)(F)C(F)(F)C(F)(F)C(F)(F)F,AC50,[3],36.8 µM (active)
O=C(O)C(F)(F)C(F)(F)OC(F)(F)F,outcome,[4],inactive
same,AC50,[3],31.7 µM (active)
FC(F)(F)C(F)(F)C(F)(F)C(F)(F)C(F)(F)C(F)(F)C(F)(F)C(F)(F)F,outcome,[4],inactive
OCC(F)(F)C(F)(F)C(F)(F)C(F)F,outcome,[4],inactive
CC(C)(C)C(=O)CC(=O)C(F)(F)C(F)(F)C(F)(F)F,outcome,[3],inactive
O=C(O)C(F)(F)C(F)(F)C(F)(F)C(F)(F)C(F)(F)C(F)(F)C(F)(F)C(F)(F)C(F)(F)C(F)(F)C(F)(F)C(F)(F)F,AC50,[3],11.6 µM (active)
COC(=O)CCC(F)(F)C(F)(F)C(F)(F)C(F)(F)F,AC50,[3],53.4 µM (active)
FC(F)(F)C(F)(F)C(F)(F)C(F)(F)C(F)(F)C(F)(F)C(F)(F)C(F)(F)CCS,outcome,[4],inactive
O=C(O)C(F)(F)C(F)(F)C(F)(F)C(F)(F)C(F)(F)C(F)(F)C(F)(F)C(F)(F)Cl,AC50,[1],74.4 µM (active)
same,outcome,[4],inactive
same,AC50,[3],0.252 µM (active)
O=S(=O)(O)C(F)(F)C(F)(F)C(F)(F)C(F)(F)C(F)(F)C(F)(F)C(F)(F)F,AC50,[1],100 µM (active)
same,AC50,[3],0.0773 µM (active)
FC(F)(F)C(F)(F)C(F)(F)C(F)(F)C(F)(F)C(F)(F)CC1CO1 (stereo not drawn),outcome,[4],inactive
OC[C@@H](O)[C@@H](O)[C@H](O)[C@@H](O)CO,outcome,[6],inactive
same,outcome,[7],inactive
same,outcome,[8],inactive
same,outcome,[9],inactive
same,outcome,[10],inactive
